# Results published in the supplement of paper PMC6555819.
# Tests used:
# Test in all cases: PBM binding z-score (relative to random genomic background probes); higher = stronger binding; sequences stand for … in GC…GCGATTGACAGCGTAGAATGAAGG
# [1] = test system: PPARg:RXRa DBDmut IVT, anti-RXR (DBD mutation: RXRa K156A/R161A, NR concentration 270 nM, RXRa partner concentration 90 nM)
# Method in brief: (§1)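 For binding z-scores, the reference was random background probes on custom Agilent 4×180K protein-binding microarrays. These arrays were incubated 1 h with ligand-free nuclear receptor dimers in PBS pH 7.4, 2% milk, 0.02% Triton X-100, 1 mM DTT, 0.2 mg/mL BSA and 0.4 mg/ml salmon testes DNA. Fluorescence was scanned after antibody detection of each partner (one per run) and regression-normalized.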
# [2] = test system: PPARg:RXRa IVT, anti-PPARg (NR concentration 270 nM, RXRa partner concentration 90 nM)
# Method in brief: as §1
# [3] = test system: PPARg DBDmut:RXRa IVT, anti-PPARg (DBD mutation: PPARg1 K132A/R137A, NR concentration 270 nM, RXRa partner concentration 90 nM)
# Method in brief: as §1
# [4] = test system: PPARg DBDmut IVT, anti-PPARg (DBD mutation: PPARg1 K132A/R137A, NR concentration 270 nM)
# Method in brief: as §1
# [5] = test system: PPARg homodimer (NR concentration 180 nM)
# Method in brief: as §1
# [6] = test system: PXR:RXRa (NR concentration 270 nM, RXRa partner concentration 90 nM)
# Method in brief: as §1
# [7] = test system: PXR homodimer (NR concentration 270 nM)
# Method in brief: as §1
# [8] = test system: RARa:RXR (NR concentration 270 nM, RXRa partner concentration 90 nM)
# Method in brief: as §1
# [9] = test system: RARa homodimer (NR concentration 270 nM)
# Method in brief: as §1
# [10] = test system: RARb:RXRa (NR concentration 270 nM, RXRa partner concentration 90 nM)
# Method in brief: as §1
# [11] = test system: RARb homodimer (NR concentration 270 nM)
# Method in brief: as §1
# [12] = test system: RARg homodimer (NR concentration 270 nM)
# Method in brief: as §1
# [13] = test system: RXRa DBDmut IVT, anti-RXR (DBD mutation: RXRa K156A/R161A, NR concentration 90 nM)
# Method in brief: as §1
# [14] = test system: RXRa homodimer (NR concentration 180 nM)
# Method in brief: as §1
# [15] = test system: THRa:RXRa (NR concentration 90 nM, RXRa partner concentration 90 nM)
# Method in brief: as §1
# [16] = test system: THRa homodimer (NR concentration 90 nM)
# Method in brief: as §1
# [17] = test system: VDR homodimer (NR concentration 270 nM)
# Method in brief: as §1
# [18] = test system: RARg:RXRa (NR concentration 270 nM, RXRa partner concentration 90 nM)
# Method in brief: as §1
# [19] = test system: VDR:RXRa (NR concentration 270 nM, RXRa partner concentration 90 nM)
# Method in brief: as §1
Sequence,PBM binding z-score [1],PBM binding z-score [2],PBM binding z-score [3],PBM binding z-score [4],PBM binding z-score [5],PBM binding z-score [6],PBM binding z-score [7],PBM binding z-score [8],PBM binding z-score [9],PBM binding z-score [10],PBM binding z-score [11],PBM binding z-score [12],PBM binding z-score [13],PBM binding z-score [14],PBM binding z-score [15],PBM binding z-score [16],PBM binding z-score [17],PBM binding z-score [18],PBM binding z-score [19]
CGTCCAAGGTCATGGGAGGTCAGTGAAGACAGAT,2.93,4.47,0.44,-0.0199,4.73,7.17,5.18,6.5,2.4,5.61,5.85,7.97,3.73,7.56,5.51,3.83,4.5,,
CCTACTGGGCCAAAGGCCATTGATTCCAATGCTC,3.67,4.27,-1.16,-0.289,0.544,-0.131,-0.371,0.0662,-0.609,0.924,0.736,0.568,-0.726,-0.132,-0.0621,-0.567,-0.468,,
CCTCGGAGGACAACAGGAGGTCAAAGCTGCCAGA,0.133,1.07,-0.509,-2.06,2.31,4.04,1.35,4.12,0.524,3.25,3.77,3.86,0.524,3.56,3.43,1.34,2.4,,
CCTCGGAGGACACCAGGAGGTCAGAGCTGCCAGA,-0.249,0.459,-1.54,-1.67,1.78,2.17,-0.014,2.56,0.922,,3.49,3.53,-0.302,2.11,2.93,1.37,1.13,3.94,1.99
TGGCCTAGGTCATGGGCCAGTATACCACGCGAAC,0.46,2.6,0.17,-0.783,0.937,1.04,-0.935,2.31,-0.155,3.82,2.96,5.07,-0.28,3.6,2.83,0.639,-0.0403,,
ATTTGTAGGTTATCGGGTCATTCAGTTTGCGCAT,6.74,6.84,2.14,2.88,3.32,4.01,6.61,3.9,2.71,,3.53,3.01,1.95,3.61,3.6,3.62,4.42,3.69,
CGTTCAAGGTCATAGGAGGTCAGTGAAGACAGAT,3.95,5.26,1.34,2.03,5.42,6.86,5.84,6.33,3.73,,5.77,7.22,4.47,6.46,5.23,3.63,5.25,7.11,
CCTACTGGGCCAAAGGTCCTTGATTCCAATGCTC,5.03,5.07,-0.487,-1.06,0.826,-0.225,-0.792,0.089,-0.831,,0.379,-0.124,-0.459,0.121,-0.00931,-0.139,-0.217,0.102,
CGTCTAAGGTCAAGGTCAGTGAAAGAGACTCGAA,4.02,4.78,0.613,0.471,4.29,5.41,1.4,5.75,2.57,,5.28,8.01,4.05,7.32,4.53,4.38,3.2,7.24,
TAGCCTAGGTCCTTCAGGGGCCAGTATAGAAAGC,-1.03,-0.0823,-0.672,0.051,-0.932,-0.686,-0.979,-0.334,-0.852,,0.357,0.108,-1.03,-0.259,0.402,-0.799,-0.422,0.825,
CCTACTGGGCCACGAAAGGTAATTGATTCAGTGA,5.29,5.07,0.766,-0.144,0.00713,-0.257,-0.335,-0.102,0.0551,,0.322,0.352,-0.464,-0.00441,1.11,-0.00813,-0.234,0.0783,
CCGACGGGGGCAAGGTTACCATAACGCACAGCCA,1.63,2.94,2.07,2.52,1.9,2.63,0.67,3.36,0.881,,2.54,3.51,2.32,3.35,3.09,1.26,1.78,3.79,
ACTAGTTGCTCAGCTGAGGTCACACACAATTCGG,0.944,1.76,0.496,1.18,1.91,4.3,1.44,4.26,0.561,,3.77,2.72,1.09,3.6,4.23,4.94,3.14,3.37,
